The list is not random: actives were taken first. Their share in the collection is about 3.8%.
Gli-Sufu block: blocks Gli-Sufu signaling in a luciferase reporter | actives 0.74% (n = 340,000) | Sufu-KO-LIGHT fibroblasts, Gli luciferase reporter luminescence | inhibition, % at 5 µM;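 active means inhibition above about 55%, limit read from the data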;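 further: 0% = DMSO-treated cells and 100% = wells with medium but no cells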
Mdm2 MdmX PPI: inhibitors of human Mdm2/MdmX interaction; actives 3% (n = 330,000); inhibition, % at 8 µM; SaOS-2 split-luciferase Mdm2/MdmX complementation, luminescence;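 active means inhibition of at least 50% at 8 µM in the primary screen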
Shn3 inh set2: inhibitors of Schnurri-3 3'UTR reporter in osteoblasts. actives 0.52% (n = 360,000). Clone20 osteoblast Shn3 3'UTR firefly luciferase, 24 h. AID 588674. inhibition, % at 12.5 µM;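 active means mean inhibition of at least 75% with every replicate also reaching 75%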;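 further: 0% = median of neutral control wells and 100% = pilot-screen positive control compound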
697 NFkB inh: lowers PMA/ionomycin-induced NF-kB signal in 697 B cells | 697 B-cell NF-kB luciferase reporter, 16 h | inhibition, % at 4 µM | actives 0.33% (n = 330,000) | AID 435022; in the data active means inhibition above about 35%
Jurkat NFkB inh: inhibitors of the PMA/ionomycin-induced NF-kB reporter in Jurkat cells. PMA/ionomycin-induced NF-kB luciferase reporter, luminescence. inhibition, % at 4 µM. actives 0.53% (n = 330,000); in the data active means inhibition above about 50%
Gli-Sufu confirm: Gli-SUFU antagonism confirmation, single concentration. shares compounds with Gli-Sufu block. actives 40% (n = 2,500). inhibition, % at 5 µM. Sufu-KO-LIGHT cells, Gli luciferase reporter, luminescence. AID 602428;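 active means mean inhibition at 5 µM reaching about 45%, limit read from the data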;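 further: plate controls were DMSO-treated cells for no effect and wells lacking cells for full effect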
Gli cytotox: cytotoxic in Gli-SUFU antagonist counter-screen; shares compounds with Gli-Sufu block; Sufu-KO-LIGHT cells cytotoxicity, ATP luminescence; cytotoxicity, % at 5 µM; actives 32% (n = 2,500);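 active means mean cytotoxicity at 5 µM above about 25%, limit read from the data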;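 further: cells exposed to compound overnight for roughly 16 to 18 hours; plate controls were DMSO wells with cells for no effect and medium without cells for full effect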
Wnt3a cs: counter-screen for Gli-SUFU antagonists: Wnt3a reporter inhibition. actives 20% (n = 2,500). inhibition, % at 6.25 µM. Wnt-LIGHT cells, Wnt3a-driven luciferase reporter, luminescence. AID 651995. shares compounds with Gli-Sufu block;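 active means mean inhibition above about 25%, limit read from the data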
* hit, by the source's call; nt = no result given.

SMILES	Gli-Sufu block	Mdm2 MdmX PPI	Shn3 inh set2	697 NFkB inh	Jurkat NFkB inh	Gli-Sufu confirm	Gli cytotox	Wnt3a cs
Cc1cccc(N2CCN(C(=O)c3cc(S(=O)(=O)N4CCOCC4)cn3C)CC2C)c1 (stereo not given)	58.3*	15.2	-24.1	2.2	1.9	14.5	0.6	9.6
Cc1ccc(C2=C(CC(=O)O)C(=O)CC2)cc1	55.5*	5.5	-21.2	13.8	-8.8	28.8	18.6	7.2
COc1ccccc1NC(=O)C[n+]1ccccc1C	-6.8	11.3	-9.9	8.7	-12.6	nt	nt	nt
N/C(=N\OC(=O)N1c2ccccc2Sc2ccccc21)c1ccccc1	6.1	19.6	2.1	2.3	7.2	nt	nt	nt
O=C(Nc1cccc(-c2cn3ccccc3n2)c1)c1cnccn1	-31.4	-30.5	-51.2	-77.2	-15.5	nt	nt	nt
Cc1ccc(CN2CCC(CNS(=O)(=O)c3ccc(-c4ccc(=O)[nH]n4)s3)CC2)cc1	60.3*	4.0	11.1	11.0	-1.2	20.8	11.6	12.5
CCCCCC(=O)Nc1sc(C)c(C)c1C#N	66.1*	-14.8	-8.5	-19.0	-5.0	12.0	1.8	-37.2
O=C(O)c1cc2c(s1)-c1ccccc1CC2	2.2	14.8	-20.4	12.8	-5.4	nt	nt	nt
COc1cnc(SCC(=O)O)[nH]c1=O	61.8*	16.8	-1.2	3.7	0.2	13.8	6.6	12.3
NC(=O)c1cc(S(=O)(=O)N2CCc3ccccc3C2)cs1	-20.2	-18.9	-0.7	9.9	11.3	nt	nt	nt
COc1ccc(S(=O)(=O)N(C)CC(=O)Nc2ccccc2OC)cc1	2.9	1.8	-7.1	3.9	-20.3	nt	nt	nt
CSc1ccc(S(=O)(=O)N2CCC(C(=O)Nc3cccnc3)CC2)cc1	75.8*	13.2	4.0	3.2	30.2	16.2	11.4	7.5
Cc1csc2ncnc(NCCc3ccccn3)c12	67.2*	0.7	78.6	-3.6	20.4	57.4*	28.8*	26.8*
CCOc1cc(N2CCOCC2)c(OCC)cc1NC(=O)c1ccc(OCc2c(C)noc2C)c(OC)c1	8.1	12.0	22.5	1.1	11.0	nt	nt	nt
COc1ccc(N/C=C(\C#N)S(=O)(=O)c2ccc(Cl)cc2)c(OC)c1	65.0*	16.3	-7.9	2.7	6.6	14.4	-8.5	0.1
COc1ccc(CNCC(O)(c2ccccc2)c2ccccc2)cc1OC	53.4	17.3	73.7	3.4	12.2	15.1	13.8	-10.6
CCN(C[C@H]1N[C@@](CC)(C(=O)OC)[C@H]2C(=O)N(Cc3ccccc3)C(=O)[C@@H]12)S(=O)(=O)c1ccc(C)cc1	1.6	8.0	1.3	11.9	-0.4	nt	nt	nt
NNC(=O)c1cccc(COc2ccccc2Br)c1	-150.5	-63.4	-21.7	-73.5	-41.4	nt	nt	nt
COCCNC(=O)c1noc2c1CCc1cc(OC)ccc1-2	-62.9	-46.2	-115.2	-41.1	-66.0	nt	nt	nt
O=C(CSc1nc(C2CC2)nc2c1cnn2-c1ccccc1)Nc1c[nH]c(=O)[nH]c1=O	98.8*	15.2	-5.1	-4.1	7.3	30.3	2.1	16.9
COc1ccc(C(=O)N/C(=C\c2cn(S(=O)(=O)N(C)C)c3ccccc23)C(=O)NC(C)C)cc1	-1.5	-0.9	-18.9	4.5	8.3	nt	nt	nt
Cc1nc2ccccc2cc1OCc1ccc(Cl)cc1	53.4	-8.7	67.4	-17.5	23.8	50.1*	36.9*	4.0
